According to PubChem BioAssay AID1159580 (chemical genetic matrix, 2015):
Screen size: about 5,500 compounds; about 2,000 (36%) were called active. Inconclusive results (about 18%) are left out. Cut-off read from the data, not from the text of the source: active = normalized growth mostly below about 0.91 (no sharp cut-off); inconclusive = no clear call, values can overlap the other calls; inactive = mostly above about 0.92. Some of the results follow.

Experiment: chemical genetic growth profiling, strain panel (AID 1159580);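 note: tested at 20 µM; growth read once vehicle control cultures reached saturation at 30 °C; 1 = growth at the plate median or of vehicle wells; lower values mean less growth of the strain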
Conditions: S. cerevisiae deletion strains, growth OD
[1] = locus YHR030C, strain SLT2, hits give low values
[2] = locus YHR079C, strain IRE1, hits give low values
[3] = locus YJL095W, strain BCK1, hits give low values
[4] = locus YJR066W, strain TOR1, hits give low values
[5] = locus YLR113W, strain HOG1, hits give low values
[6] = locus YNL183C, strain NPR1, hits give low values
[7] = locus YOR231W, strain MKK1, hits give low values
[8] = locus YPL256C, strain CLN2, hits give low values
[9] = locus YDL101C, strain DUN1, hits give low values

Measured: normalized growth

C[n+]1ccccc1/C=N\O
inactive: [1] 0.981 | [2] 0.987 | [3] 0.996 | [4] 0.932 | [5] 0.997 | [6] 0.934 | [7] 1 | [8] 0.974

CN1C(=O)CN=C(c2ccccc2)c2ccccc21
inactive: locus YAL013W, strain DEP1, hits give low values 1.01 | locus YBR229C, strain ROT2, hits give low values 0.997 | locus YCL061C, strain MRC1, hits give low values 0.999 | [9] 0.995 | locus YDR150W, strain NUM1, hits give low values 0.86 | locus YEL061C, strain CIN8, hits give low values 1 | locus YGR078C, strain PAC10, hits give low values 1 | [1] 1.03 | locus YHR087W, strain rtc3, hits give low values 0.995 | locus YJR043C, strain POL32, hits give low values 1.01 | locus YJR075W, strain HOC1, hits give low values 0.994 | locus YKL190W, strain CNB1, hits give low values 1 | locus YLR039C, strain RIC1, hits give low values 1.02 | locus YLR058C, strain SHM2 (second series), hits give low values 1.01 | locus YLR085C, strain ARP6, hits give low values 1.02 | locus YLR262C, strain YPT6, hits give low values 1.01 | locus YML094W, strain GIM5, hits give low values 1 | locus YMR219W, strain ESC1, hits give low values 1 | locus YMR263W, strain SAP30, hits give low values 0.981 | locus YMR307W, strain GAS1, hits give low values 1.02 | locus YNL153C, strain GIM3, hits give low values 1 | locus YNL298W, strain CLA4 (second series), hits give low values 1.01 | locus YNL322C, strain KRE1, hits give low values 0.991 | locus YNR030W, strain Alg12, hits give low values 1.02 | locus YPL055C, strain LGE1, hits give low values 0.854 | locus YPL241C, strain CIN2, hits give low values 1.05 | locus YPR135W, strain CTF4, hits give low values 0.979

Cc1cc(SCc2[nH]nc3oc(=O)cc(C)c23)c(Cl)cc1Cl
inactive: locus YAR019C, strain CDC15, hits give low values 0.979 | locus YBL105C, strain PKC1, hits give low values 0.993 | locus YBR135W, strain CKS1, hits give low values 0.984 | locus YBR136W, strain MEC1, hits give low values 0.987 | locus YBR160W, strain CDC28, hits give low values 0.986 | locus YDL017W, strain CDC7, hits give low values 0.988 | locus YDL028C, strain MPS1, hits give low values 0.991 | [9] 0.989 | locus YDL108W, strain KIN28, hits give low values 0.98 | locus YDL132W, strain cdc53, hits give low values 0.987 | locus YDL214C, strain PRR2, hits give low values 1.01 | locus YDR052C, strain DBF4, hits give low values 0.981 | locus YDR054C, strain cdc34, hits give low values 0.983 | locus YDR226W, strain ADK1, hits give low values 0.972 | locus YDR477W, strain SNF1, hits give low values 1.01 | locus YER123W, strain YCK3, hits give low values 0.993 | locus YER133W, strain GLC7, hits give low values 1.03 | locus YFL009W, strain cdc4, hits give low values 0.984 | locus YFL029C, strain CAK1, hits give low values 0.979 | locus YFR003C, strain YPI1, hits give low values 0.994 | locus YFR019W, strain FAB1, hits give low values 0.995 | locus YFR028C, strain CDC14, hits give low values 0.99 | locus YGR040W, strain KSS1, hits give low values 1.01 | locus YGR052W, strain FMP48, hits give low values 1.03 | locus YGR092W, strain DBF2, hits give low values 0.973 | [1] 1.1 | [2] 0.992 | locus YHR082C, strain KSP1, hits give low values 1.13 | locus YHR205W, strain SCH9, hits give low values 0.968 | locus YIL147C, strain SLN1, hits give low values 0.979 | [3] 0.947 | locus YJL128C, strain PBS2, hits give low values 0.933 | locus YJL157C, strain FAR1, hits give low values 1 | locus YJR016C, strain ILV3, hits give low values 0.994 | locus YJR066W, strain TOR1 (second series), hits give low values 0.983 | [4] 1.05 | locus YKL048C, strain ELM1, hits give low values 0.993 | locus YKL067W, strain YNK1, hits give low values 1.01 | locus YKL101W, strain HSL1, hits give low values 1.01 | locus YKL193C, strain SDS22, hits give low values 0.982 | locus YKL203C, strain TOR2, hits give low values 1.04 | [5] 1 | locus YLR133W, strain CKI1, hits give low values 0.998 | locus YLR403W, strain SFP1, hits give low values 0.996 | locus YML070W, strain DAK1, hits give low values 1.02 | locus YMR001C, strain CDC5, hits give low values 0.99 | locus YMR205C, strain PFK2 (second series), hits give low values 1.03 | locus YMR277W, strain FCP1, hits give low values 0.981 | locus YNL006W, strain LST8, hits give low values 0.984 | locus YNL020C, strain ARK1, hits give low values 0.981 | locus YNL161W, strain CBK1, hits give low values 1.01 | [6] 1.05 | locus YNL207W, strain RIO2, hits give low values 0.986 | locus YNL222W, strain SSU72, hits give low values 0.979 | locus YNL307C, strain MCK1 (second series), hits give low values 0.994 | locus YOL078W, strain AVO1, hits give low values 0.998 | locus YOL136C, strain PFK27, hits give low values 1.01 | locus YOR061W, strain CKA2, hits give low values 0.973 | locus YOR119C, strain RIO1, hits give low values 1.08 | [7] 0.985 | locus YOR329C, strain SCD5, hits give low values 0.989 | locus YPL031C, strain PHO85, hits give low values 0.988 | locus YPL153C, strain RAD53, hits give low values 0.987 | locus YPL204W, strain HRR25, hits give low values 0.97 | locus YPL209C, strain IPL1, hits give low values 0.991 | [8] 1.08 | locus YPR025C, strain CCL1, hits give low values 0.99 | locus YPR106W, strain ISR1, hits give low values 1 | locus YPR111W, strain DBF20, hits give low values 0.974 | strain NNK1, hits give low values 0.985 | strain TSCII, hits give low values 0.98
